The whole screen tested about 69,000 compounds, of which about 8,600 (12%) showed an effect of 50% or more. The list comes from a sample in which strong results are over-represented; it also holds similar structures and randomly drawn compounds.
Each compound was assayed on Plasmodium berghei (assay: Screen against P. berghei liver stage (PbLuc), transformed with Luciferase, at 10uM). Details: tested at 10 uM.
Type: functional, HepG2

| SMILES | INHIBITION |
| --- | --- |
| Cc1ccsc1CN1CCc2nc3ccsc3c(=O)n2CC1 | 35.2% |
| CNC(=O)c1cc(C2CCCN2)n[nH]1 (stereo not drawn) | 31.3% |
| CCc1nnc(CN(C)C(=O)CN2CC(c3ccccc3)CC2=O)o1 (stereo not drawn) | 62.4% |
| CN(C)C(=O)[C@H]1CC[C@@H]2[C@@H](CCN2C(=O)N(C)C)O1 | 14.2% |
| CSCC[C@@H](CO)Nc1ccc(-c2nc(-c3ccccc3C)no2)cn1 | 36.5% |
| O=C(c1csc(-c2ccco2)n1)N1CCOc2ncccc21 | -178% |
| CN(C)CC1CN(Cc2coc(-c3cccc(F)c3)n2)CCO1 (stereo not drawn) | 11.2% |
| CNC(=O)CN1CC[C@H]2CN(C(=O)c3cc[nH]n3)C[C@H]2C1 | 41.1% |
| OC(COCc1ccco1)CSc1nnc2ccccn12 (stereo not drawn) | 14.8% |
| O=C(Cc1ccc(F)cc1)NCCNc1cc(N2CCCC2)ncn1 | 31.7% |
| Cc1cccc(CC2COCCN(Cc3nccn3C)C2)n1 (stereo not drawn) | 26.3% |
| CCCC(=O)N1Cc2ccccc2CC2(CCN(C)C2)C1 (stereo not drawn) | 40% |
| Cc1nc(CNC(C)c2cccc(N3CCCC3=O)c2)cs1 (stereo not drawn) | 22.7% |
| CCC(C)C(=O)NCCc1nc(C(F)(F)F)cs1 (stereo not drawn) | 5.42% |
| Cc1ccnc(C2CN(c3ccnc(C)n3)C2)n1 | 28.6% |
| N#Cc1ccccc1CN(CC(N)=O)C1CCCC1 | 20.9% |
| NC(=O)Nc1ccc(C(=O)NCCn2cccc2)cc1 | 57.1% |
| O=C1CCNc2ncc(-c3ccccc3Cl)cc2CN1C1CC1 | 50.2% |
| Cc1nnc(N2CC[C@H]3C[C@H](C(=O)N(C)C)O[C@@H]3C2)s1 | 88.2% |
| CN(Cc1cc(C2CC2)[nH]n1)C(=O)C(c1cccnc1)N1CCCC1 (stereo not drawn) | 68.4% |
| COc1cccc2sc(OC3CN(C(=O)C4=COCCO4)C3)nc12 | 13.3% |
| O=C(NCCNc1cnccn1)N1CCCC(N2CCCC2)C1 (stereo not drawn) | 37.4% |
| N#Cc1cccnc1NCc1ccc(S(=O)(=O)NC2CC2)cc1 | -15.2% |
| Cc1ccccc1-c1cncc(C2CCN(C3CCOCC3)CC2)n1 | 64.1% |
| NS(=O)(=O)CCNC(=O)c1ccc(-c2ccc(F)cc2)cc1F | -33.2% |

| SMILES | INHIBITION |
| --- | --- |
| CN(C)CCN1CCN(C(=O)c2ccn(C)c(=O)c2)CC1 | -7.31% |
| CN(C)Cc1ccccc1CN(C)C(=O)c1ccoc1 | 11.1% |
| NS(=O)(=O)CCN1CCN(c2ccccc2O)CC1 | -24.7% |
| Cc1cccc(N(C)Cc2cc(=O)n3oc(C)cc3n2)c1 | 43.5% |
| CNc1cc(N2CCCC2CNCc2ccco2)ncn1 (stereo not drawn) | 59.8% |
| Nc1nccnc1C1CN(C(=O)COc2cccnc2)CCO1 (stereo not drawn) | -50.3% |
| CN1CCN(c2ccc(C(=O)N3CCCC(c4ncc[nH]4)C3)cc2)CC1 (stereo not drawn) | 3.3% |
| CC(C)Cn1cc2nc(N3CCC(O)CC3)[nH]cc-2c1=O | 66.5% |
| CCc1oc(C(=O)N2CC[C@@H]3CC[C@H](C2)N3)cc1CN(CC)CC | 29.4% |
| O=C(c1cc[nH]n1)N1CCc2c(nc(N3CCCCC3)[nH]c2=O)C1 | 3.91% |
| Cc1ncsc1CN1C[C@@H]2COC[C@]2(C(=O)NCc2cccnc2)C1 | 42.1% |
| CN(C)C(=O)CN1CCC2(COCc3cnc(-c4cccnc4)nc32)C1 (stereo not drawn) | 69.3% |
| CCN(CC)CCNC(=O)c1cc(C(C)C)nc(N2CCCC2)n1 | 15.8% |
| Fc1ccc(CNCCn2cccn2)c(F)c1 | -13.3% |
| Cn1cc(N2CC3(CCN(CC4CC4)C3)CC2=O)cn1 (stereo not drawn) | 15.3% |
| CCn1cc(CNc2ccc(Br)c(OC)c2)cn1 | 32% |
| COCCNc1nc2c(c(N3CCn4nc(C)cc4C3)n1)CCNCC2 | 27.6% |
| CN(Cc1ccco1)[C@@H]1CN(CC2CCOCC2)C[C@@H]2CCCO[C@@H]21 | 38.1% |
| Cn1cc(C2CCCN2C(=O)Cn2ccc3ccccc32)cn1 (stereo not drawn) | 23.1% |
| c1ncn(CC2CN(CC3CCCCC3)CCO2)n1 (stereo not drawn) | 25.4% |
| CCn1cncc1CNc1ccc(-c2nc(CC(C)C)no2)cn1 | 52% |
| Cc1ccc(CN2CCNC(C(=O)NC3CC3)C2)cc1C (stereo not drawn) | -2.25% |
| O=C1CC(c2ccc3c(c2)OCO3)c2cn[nH]c2N1 (stereo not drawn) | 6% |
| CCc1nc(NS(=O)(=O)c2cccc(F)c2C)no1 | 39.7% |
| O=C(O)c1c(-c2cncnc2)ncc2c1CCN(Cc1ccco1)C2 | -27.1% |

| SMILES | INHIBITION |
| --- | --- |
| Cc1ccsc1C(=O)N1CCC2(CC1)C(=O)N(C)CCN2CC1CC1 | 4.08% |
| Cc1sc2ncc(-c3ccnc(NC4CCN(C)CC4)n3)c(=O)n2c1C | 24.8% |
| CCOC(=O)c1ccc(NC(=O)c2c(O)nc3c(c2O)CCCC3)cc1 | 27.5% |
| CN1CCC2(COCCN(Cc3cccc(C#N)c3)C2)C1 (stereo not drawn) | 89.6% |
| NC(=O)CN1CCCN(C(=O)CCOc2ccccc2Cl)CC1 | 29.7% |
| CN1CCC/C1=N\S(=O)(=O)c1ccc(NC(=O)c2ccc(Cl)cc2)cc1 | 15.6% |
| COc1ccc(C(=O)NCc2ccco2)nn1 | 9.4% |
| O=C(c1ncoc1C1CC1)N1CCN(CCOc2ccccc2)CC1 | 26.7% |
| CC(C)CN1CCC(c2nc3ccc(NC(C)C)cn3n2)CC1 | 30.3% |
| CN(C)C(=O)Cn1c(C2CC2)c(CN2CCC(O)CC2)c2cccnc21 | -8.58% |
| COCc1noc(CCNc2ncnc3c2CCNCC3)n1 | -58% |
| Cc1ccc(CN(C)C(=O)CN2CCCC2Cn2cncn2)cc1 (stereo not drawn) | 42.4% |
| Cc1ccc2c(c1)CN(C(=O)c1ccccc1F)C(CN(C)C)CO2 (stereo not drawn) | 23.9% |
| CSCCNC(=O)c1ccc(OC2CCN(CC(C)(C)C)CC2)c(Cl)c1 | 52.4% |
| OC1CCN(CCCn2ccnc2-c2c[nH]cn2)CC1 | -0.273% |
| CCc1nc(NS(=O)(=O)c2ccc(F)cc2Cl)no1 | 56.1% |
| CCN1CCCN(S(=O)(=O)c2cnc3onc(C)c3c2)CC1 | 15.5% |
| CN1N=C(C(=O)N2CCCC(CCc3c(F)cccc3F)C2)CCC1=O (stereo not drawn) | 0.139% |
| Cc1cc(C)c2nc(CN3CC[C@@H](O)C3)cc(O)c2c1 | 20.1% |
| CN(C)C(=O)N1C[C@@H]2COC[C@]2(c2nnc(C3CC3)o2)C1 | 54.7% |
| CC1CCC(C(=O)N2CCC(n3cc(C4(O)CCCC4)nn3)CC2)CC1 (stereo not drawn) | 47.4% |
| Cc1csc(CN2CCC3(CC2)COC(COCC2CC2)C3)n1 (stereo not drawn) | 43% |
| O=C(NCC1CC1)c1ccc(NC(=O)c2ccco2)cc1 | -64.3% |

From ChEMBL document CHEMBL4513216, “Probing the Open Global Health Chemical Diversity Library for Multistage-Active Starting Points for Next-Generation Antimalarials” (ACS Infect Dis, 2020)
